# Compounds with a hit are over-represented: about 3.3% of the library has one in this group of screens.
# AmpC detergent – AmpC beta-lactamase inhibition with detergent present. P00811. AmpC hydrolysis of nitrocefin, absorbance 480 nm, 0.01% Triton. Potency, µM (top dose mostly 114 µM), without a hit: top-dose activity change, negative = inhibition, hits mostly inhibitors. 370,000 tested, 0.041% active. AID 485294;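 note: 0% = no-compound wells and -100% = no-enzyme wells; nearly all actives have a fitted effect of over 25% in size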
# Target sequence (P00811 whole entry, looked up): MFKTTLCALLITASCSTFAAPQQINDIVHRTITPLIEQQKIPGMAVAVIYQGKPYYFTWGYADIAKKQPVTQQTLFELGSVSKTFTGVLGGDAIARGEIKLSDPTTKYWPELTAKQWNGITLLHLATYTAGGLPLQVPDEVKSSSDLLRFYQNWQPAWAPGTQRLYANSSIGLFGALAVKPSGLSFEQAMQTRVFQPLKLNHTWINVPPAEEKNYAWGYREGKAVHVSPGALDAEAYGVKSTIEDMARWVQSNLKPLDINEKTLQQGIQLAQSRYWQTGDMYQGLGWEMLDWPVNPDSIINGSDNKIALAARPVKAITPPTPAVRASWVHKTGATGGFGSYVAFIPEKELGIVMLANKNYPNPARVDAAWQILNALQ
#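 20 mM phosphate pH 7.0 + 0.01% (detergent screen) or 0.0001% Triton X-100; 5.3 nM AmpC reagent; cpd preinc 15 min RT; nitrocefin (800 uM stock) to start; A480 q20 s × 4 min; Activity was normalised to no-enzyme and no-compound control wells.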
# AmpC no deterg – inhibitors of E. coli AmpC beta-lactamase without detergent | AmpC nitrocefin hydrolysis, absorbance 480 nm, 0.0001% Triton | Potency, µM (titrated, usually from 57.1 µM), without a hit: at the top dose activity change, negative = inhibition, most hits filed as inhibitors | 330,000 tested, 0.52% active;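 note: plate controls were no compound for no effect and no enzyme for full effect; nearly all actives have a fitted effect of over 20% in size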
#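 20 mM phosphate pH 7.0 + 0.01% (detergent screen) or 0.0001% Triton X-100; 5.3 nM AmpC reagent; cpd preinc 15 min RT; nitrocefin (800 uM stock) to start; A480 q20 s × 4 min; Activity was normalised to no-enzyme and no-compound control wells.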
# Sm TGR block – blocks Schistosoma mansoni thioredoxin glutathione reductase | Q962Y6 | purified TGR, DTNB reduction, TNB absorbance 405 nm | Potency, µM (top dose mostly 114 µM), inactives show at the top dose activity change, negative = inhibition, most hits filed as inhibitors | 360,000 tested, 3% active; note: nearly all actives have a fitted effect of over 60% in size
#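 Kinetic colorimetric format: TGR-catalysed, NADPH-driven DTNB reduction monitored via TNB absorbance. Enzyme dispensed at 20 nM; compound exposure 15 min at room temperature before reaction start.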
# The depositor's hits bear a star; ? = inconclusive; · = no result shown. Calls come from the whole dose curve; as a rule, active = well fitted curve in the direction sought with a large enough effect; inconclusive = small, poorly fitted or top-dose-only effect, or another doubt; inactive = no such curve, though single readings can be large; an effect the other way counts as inactive or inconclusive. Unless noted, % is set by controls: 0 for no effect and ±100 for the full control effect; potency is the fitted concentration of half-maximal effect.
SMILES,AmpC detergent,AmpC no deterg,Sm TGR block
CC(C)(C)OC(=O)N1CCC[C@H]1C(=O)Nc1ccc(C#N)cc1,-3%,-11%,-5%
COc1ccc(OCc2nnc(SCC(=O)N3C(C)CCCC3C)o2)cc1 (stereo unspecified),-4%,40%,-12%
COc1ccccc1/C=C/C(=O)Nc1cccnc1Cl,2%,-11%,6%
CSC1=NC(C)(C)C=C(/C=C/c2ccc(Cl)cc2Cl)N1,?,-16%,20µM*
Cc1ccc(C)c(N(C(=O)c2csnn2)C(C(=O)NC2CCCC2)c2cccnc2)c1 (stereo unspecified),-14%,-1%,-4%
COc1cc(OC)c(OC)cc1CNCCc1ccc2c(c1)OCO2,?,-23%,40µM*
Cc1ccsc1C(=O)NCc1ccc(F)cc1,2%,-5%,-3%
Cc1ccc(C)c(S(=O)(=O)c2nnn3c2nc(Nc2ccc(F)c(Cl)c2)c2sccc23)c1,19%,·,10%
CC(=O)Nc1ccc(S(=O)(=O)N(C)CC(=O)N(C)Cc2sccc2C)cc1,14%,19%,1%
O=C(/C=C/c1ccccc1[N+](=O)[O-])N1CCCCC1,-5%,-21%,-7%
CSC1=NC(C)(C)C=C(/C=C/c2ccc(Cl)cc2)N1,7%,21%,5µM*
CCN(C)Cc1c(C(=O)N2CCc3ccccc3C2)nc2ccc(Cl)cn12,1%,-1%,35µM*
CCOc1ccc2c(c1)nc(SCC(=O)c1ccc(Br)s1)n2C,-7%,-29%,35µM*
CCOc1ccc(C2SCC(=O)Nc3c2c(=O)[nH]n3C2CCCCCC2)cc1 (stereo unspecified),3%,-33%,-26%
CCN(CC(=O)NCc1cccs1)CC(=O)Nc1cccc(S(N)(=O)=O)c1,-9%,-16%,-3%
CCN(c1ccccc1)S(=O)(=O)c1ccc(NC(=O)c2nc(S(C)(=O)=O)ncc2Cl)cc1,1%,-14%,0.4µM*
Cc1oc2c(CN3CCC(C)CC3)c(O)ccc2c(=O)c1-c1ccccc1,2%,-20%,-6%
O=C(CSc1ccc(-c2ccco2)nn1)NCc1ccc(Cl)cc1,3%,-15%,16µM*
O=c1c2sc3ccccc3c2n(Cc2cccc(Cl)c2)c(=O)n1Cc1ccco1,24%,·,?
CC(C)C[C@H]1C(=O)N2CCC[C@H]2[C@]2(O)O[C@](NC(=O)[C@@H]3C=C4c5cccc6[nH]cc(c56)C[C@H]4N(C)C3)(C(C)C)C(=O)N12,-6%,131%,5.6µM*
O=C(O)c1ccc(Cn2cc(/C=C\[N+](=O)[O-])c3ccccc32)o1,-9%,-25%,3.2µM*
CCC(C)NC(=O)CC(NS(=O)(=O)c1ccc(NC(C)=O)cc1)C(C)C (stereo unspecified),4%,1%,9%
O=C(NCc1ccco1)C1CC(c2ccc(Cl)c(Cl)c2)=NO1 (stereo unspecified),0%,0%,7%
Cc1nc2n(n1)C(c1ccccc1)C1=C(CC(c3ccco3)CC1=O)N2 (stereo unspecified),4%,-22%,56µM*
O=C(COC(=O)CCNS(=O)(=O)c1ccc(Cl)cc1)Nc1ccccc1OC(F)F,?,-22%,1%
SMILES,AmpC detergent,AmpC no deterg,Sm TGR block
Nc1nccc(/C=C/c2c(Cl)cccc2Cl)n1,-14%,-14%,21%
O=C1CC(Nc2ccc(N3CCOCC3)cc2)C(=O)N1CCc1ccccc1 (stereo unspecified),-3%,-3%,-28%
CC(C)(C)n1ncc2c(=O)n(CC(=O)NCc3ccco3)cnc21,?,-7%,45µM*
O=C(NC(=S)N1CCN(c2ccc(C(F)(F)F)cc2[N+](=O)[O-])CC1)c1cccs1,-1%,14µM*,1%
CC(=O)Oc1ccc(C(=O)[C@H]2[C@H]3C(=O)N(c4ccc(C)cc4C)C(=O)[C@H]3[C@@H]3C=CC=NN32)cc1,-9%,96%,18µM*
O=[N+]([O-])c1ccc2nc(-c3ccccc3)cc(-c3ccccc3)c2c1,0%,-22%,5%
Cc1ccccc1-c1cc(C(=O)NCc2ccco2)n(CC2CC(c3cccnc3)=NO2)n1 (stereo unspecified),4%,11%,18µM*
CN(C)CC/C=C1\c2cc(F)ccc2CSc2ccccc21,?,27%,-1%
CCOC(=O)c1c(NC(=O)Cn2cnc([N+](=O)[O-])n2)sc(C)c1C,0%,-20%,0%
N#C/C(=C/c1ccc(O)c(O)c1)C(=O)NCc1ccc(Cl)cc1,-5%,-38%,-26%
O=C(NNC(=O)c1ccc(F)c(S(=O)(=O)N2CCOCC2)c1)c1ccc([N+](=O)[O-])cc1,7%,-8%,3%
Cc1cc(-c2nn(-c3ccccc3F)cc2CN2CCC(C(N)=O)CC2)c(C)s1,3%,33%,45µM*
COc1cccc(NC(=O)Cn2c(CCC(=O)O)ccc2-c2ccccc2)c1,-4%,-37%,-33%
COC(=O)c1ccc(NC(=O)CC2Nc3cc(C)c(C)cc3NC2=O)cc1 (stereo unspecified),-7%,·,1%
CCOC(=O)N1CCC(NC(=O)CS(=O)(=O)Cc2nc(-c3cccc(OC)c3)oc2C)CC1,?,140%,1%
CCOc1ccc(C(=O)CC(C(=O)O)N2CCCCC2)cc1 (stereo unspecified),?,-6%,6.3µM*
O=C(Nc1ccccc1C(F)(F)F)c1cc2nc(-c3ccccc3)cc(-c3ccccc3)n2n1,11%,·,?
Cc1ccccc1OCC(=O)OCC(=O)Nc1cc(S(=O)(=O)N2CCCCC2)ccc1Cl,?,32µM*,7%
Cc1nn(C2CCS(=O)(=O)C2)c2nc(C3CC3)cc(C(=O)Nc3ccc(C(N)=O)cc3)c12 (stereo unspecified),-20%,-5%,-17%
COCCN(C(=S)Nc1ccc(C)cc1C)C(C)c1ccco1 (stereo unspecified),2%,3%,4%
COc1ccccc1C(c1c(O)cc(C)n(Cc2ccco2)c1=O)N1CCCCC1 (stereo unspecified),-4%,·,7.1µM*
COc1cccc(NC(=O)CN(C)C(=O)c2cc(-c3cccc(Br)c3)nc3ccccc23)c1,-16%,-7%,-5%
Cc1cc(=O)oc2c(CN3CCN(C)CC3)c(O)c(Cl)cc12,?,-25%,50µM*
CCCOC(=O)c1c(-c2ccccc2)c(-c2ccccc2)nn(C)c1=O,17%,·,6%
COc1cc2c(cc1OC)C(COc1ccc(F)cc1)N(C(=O)Cc1ccc(F)cc1)CC2 (stereo unspecified),7%,·,5%
CCC(CO)Oc1cc(NC(=O)c2cccc(OC)c2)c2ncn(C(C)C)c2c1 (stereo unspecified),·,7%,·
Oc1ccccc1N1CCN(Cc2ncc(-c3ccccc3)o2)CC1,5%,51%,-1%
COc1ccc(CCN(C)Cc2ccc(OC)c(OCc3ccccc3)c2)cc1OC,-14%,50%,7%
CS(=O)(=O)N1CCCc2cc(C(=O)Nc3cccc(C(F)(F)F)c3)ccc21,20%,·,-7%
CCOc1ccccc1C(=O)Nc1ccc(S(=O)(=O)Nc2nccc(C)n2)cc1,-23%,-21%,32µM*

# Screening results: PubChem, National Center for Advancing Translational Sciences (NCATS)
